Reference: PubChem BioAssay (NCATS)
Records with an inconclusive call do not appear. Unmarked numbers belong to inactive results. Calls of active or inactive are those of the source. Calls come from the whole dose curve; as a rule, active = well fitted cell-killing curve with a large enough effect; inconclusive = small, poorly fitted or top-dose-only effect; inactive = flat fitted curve, though single readings scatter. Where a SMILES comes first, the peptide text is derived from it. [ ]: non-standard residue; d: D form. pGlu = O=C1CC[C@@H](C(=O)O)N1

Experiment: Cellular viability qHTS for adrenocortical cancer (ACC) cell line SW-13 (AID 1963989); note: nearly all actives have a fitted effect of over 65% in size;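 for activity (max response): cells grown in serum-free medium with ITS supplement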
Settings: SW-13 ACC cells viability, CellTiter-Glo, 48 h; activity (max response): active compounds read low
Method in brief: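 48 h treatment, SW-13 in ITS/DMEM serum-free; doses up to 46 uM; readout CellTiter-Glo luminescence; curve fit four-parameter logistic.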
% is set by controls: 0 for no effect and ±100 for the full control effect; potency is the fitted concentration of half-maximal effect.

Question: For COc1cc(Cc2cnc(N)nc2N)cc(OC)c1OC, which activity (max response) is on record?
Answer: -3.43%

Question: Which activity (max response) does the source give for C[C@@H](O)[C@@H]1NC(=O)[C@H](CCCCN)NC(=O)[C@@H](Cc2c[nH]c3ccccc23)NC(=O)[C@H](Cc2ccccc2)NC(=O)[C@@H](NC(=O)[C@H](N)Cc2ccccc2)CSSC[C@@H](C(=O)N[C@H](CO)[C@@H](C)O)NC1=O here?
Answer: -1.31%

Question: Which activity (max response) does the source give for Cc1ccc(NC(=O)Nc2nnc(Sc3ncnc4cc(OCCCN5CCOCC5)ccc34)s2)cc1 here?
Answer: -9.58%

Question: Which activity (max response) does the source give for C[C@]1(Cn2ccnn2)[C@H](C(=O)O)N2C(=O)C[C@H]2S1(=O)=O here?
Answer: 2.68%

Question: Which Potency does the source give for CC[C@@]1(O)C(=O)OCc2c1cc1n(c2=O)Cc2c-1nc1ccccc1c2CCNC(C)C here?
Answer: 0.0823 µM (active)

Question: With CCCNC(=O)[C@H]1O[C@@H]1C(=O)N[C@H](C(=O)N1CCC[C@H]1C(=O)OC)C(C)CC (stereo not given in full) as the compound, how does the Potency read?
Answer: 10 µM (active)

Question: For COc1cc(C(=O)OC(COCCC(C)C)CN2CCOCC2)cc(OC)c1OC (stereo not given), which activity (max response) is on record?
Answer: 9.82%

Question: For Nc1nc(F)nc2c1ncn2C1OC(COP(=O)(O)O)C(O)C1O (stereo not given), which activity (max response) is on record?
Answer: -0.687%

Question: For Cc1ccc(-n2nc(C(C)(C)C)cc2NC(=O)NCc2cc(F)ccc2Oc2ccc3c(cnn3CCO)c2)cc1, which Potency is on record?
Answer: 17.8 µM (active)

Question: With CC(=O)c1cc2c(o1)C(=O)c1ccccc1C2=O as the compound, how does the Potency read?
Answer: 3.16 µM (active)

Question: Which activity (max response) does the source give for COC(=O)C1=C(C)NC(c2ncc(F)cc2F)=N[C@H]1c1ccc(F)cc1Cl here?
Answer: -9.49%

Question: For Cc1nc(-c2cccnc2)sc1C(=O)Nc1ccccc1-c1cn2c(CN3CCOCC3)csc2n1, which activity (max response) is on record?
Answer: -5.59%

Question: With CC(=O)Nc1ccc(C(=O)O)cc1 as the compound, how does the activity (max response) read?
Answer: 11.7%

Question: Which activity (max response) does the source give for Cc1cccc(C)c1NC(=O)CN1CCN(CCCC(c2ccc(F)cc2)c2ccc(F)cc2)CC1 here?
Answer: -13.9%

Question: With OCCN1CCN(CCCN2c3ccccc3Sc3ccc(Cl)cc32)CC1 as the compound, how does the Potency read?
Answer: 6.51 µM (active)

Question: For COc1cc2ncnc(Nc3ccc(O)c(Br)c3)c2cc1OC, which Potency is on record?
Answer: 3.55 µM (active)

Question: For CCCCCCCC/C=C\CCCCCCCC(=O)NCc1ccc(O)c(OC)c1, which Potency is on record?
Answer: 3.26 µM (active)

Question: For C=CC(=O)Nc1cccc(Nc2nc(Nc3ccc(OCCOC)cc3)ncc2F)c1, which Potency is on record?
Answer: 15.8 µM (active)

Question: For CN(C)CCCOC1(Cc2ccccc2)CCCCCC1, which activity (max response) is on record?
Answer: 2.61%

Question: For Cc1cc(I)ccc1Nc1c(C(=O)NOCC2CC2)cc(F)c(F)c1F, which Potency is on record?
Answer: 3.16 µM (active)

Question: With O=c1sn(-c2cccc3ccccc23)c(=O)n1Cc1ccccc1 as the compound, how does the activity (max response) read?
Answer: -18.3%

Question: Which Potency does the source give for Cc1cc(CS(=O)(=O)c2ccccc2)cc(OCc2ccc(CN3CCC[C@@H]3CO)cc2)c1 here?
Answer: 28.2 µM (active)

Question: Which Potency does the source give for COc1cc(OC)c(/C=C/S(=O)(=O)Cc2ccc(OC)c(OP(=O)(O)O)c2)c(OC)c1 here?
Answer: 0.0398 µM (active)

Question: With C=C1CCC2[C@](C)(CO)C(O)CC[C@]2(C)C1C/C=C1/C(=O)OCC1O (stereo not given in full) as the compound, how does the Potency read?
Answer: 25.1 µM (active)

Question: Which activity (max response) does the source give for Cc1ccc(C(=O)C(=O)O)cc1C here?
Answer: 1.9%

Question: Which Potency does the source give for NC(=O)c1cccc2c(NC(CN3CCC3)c3ccc(Cl)c(C(F)(F)F)c3)ncnc12 (stereo not given) here?
Answer: 14.1 µM (active)

Question: Which activity (max response) does the source give for CCCCN(CCCC)CCCOC(=O)c1ccc(N)cc1 here?
Answer: -3.65%

Question: With C[C@@H]1CN(CC(=O)Nc2ccc3c(c2)Cc2cccc(-c4cc(=O)cc(N5CCOCC5)o4)c2S3)C[C@H](C)O1 as the compound, how does the Potency read?
Answer: 28.2 µM (active)

Question: With Nc1nc(F)nc2c1ncn2[C@@H]1O[C@H](COP(=O)(O)O)[C@@H](O)[C@@H]1O as the compound, how does the activity (max response) read?
Answer: -12.7%

Question: Which activity (max response) does the source give for NNc1nnc(NN)c2ccccc12 here?
Answer: -8.18%

Question: For CCC1(c2cnc[nH]2)Cc2ccccc2C1, which activity (max response) is on record?
Answer: -4.6%

Question: Which activity (max response) does the source give for Cn1c(=O)c2c(ncn2CCO)n(C)c1=O here?
Answer: -10.8%

Question: With O=C(Nc1ccc(OC(F)(F)Cl)cc1)c1cnc(N2CC[C@@H](O)C2)c(-c2ccn[nH]2)c1 as the compound, how does the Potency read?
Answer: 20 µM (active)

Question: With C[C@@H]1O[C@@H](OC[C@H]2O[C@@H](Oc3c(-c4ccc(O)c(O)c4)oc4cc(O)cc(O)c4c3=O)[C@H](O)[C@@H](O)[C@@H]2O)[C@H](O)[C@H](O)[C@H]1O as the compound, how does the activity (max response) read?
Answer: 16.6%

Question: For CCNC(=O)[C@@H]1CCCN1C(=O)[C@H](CCCN=C(N)N)NC(=O)[C@H](CC(C)C)NC(=O)CNC(=O)[C@H](Cc1ccc(O)cc1)NC(=O)[C@H](CO)NC(=O)[C@H](Cc1c[nH]c2ccccc12)NC(=O)[C@H](Cc1cnc[nH]1)NC(=O)[C@@H]1CCC(=O)N1 ([pGlu]HWSYGLRP-NHEt), which activity (max response) is on record?
Answer: 7.58%
